Calls of active or inactive are those of the source. The call rests on the fitted dose curve; in most records, active means well fitted inhibition curve with a large enough effect; inconclusive means small, poorly fitted or top-dose-only effect; inactive means flat fitted curve, though single readings scatter.
tested on: Nanoluciferase (engineered Oplophorus gracilirostris luciferase); assay: Primary Nanoluciferase (NLuc) qHTS assay for identification of artifact compounds. (AID 1845222); conditions: NLuc-conditioned medium, Nano-Glo luminescence, 5 min; series mostly up to 54.1 µM; activity, negative = inhibition: at the top concentration;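 further: 0% = DMSO and -100% = no enzyme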
Procedure, shortened: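 Concentration-response data were obtained by luminescence after 5 min with Nano-Glo substrate at 1:100. The enzyme was diluted S16 NLuc-expressing cell medium, preincubated with compound for 15 min at RT. Curves were fitted with a 4-parameter Hill model.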

| SMILES | activity, negative = inhibition |
| --- | --- |
| CC(C)CC(c1c(O)c(C=O)c(O)c(C=O)c1O)C1CCC(C)(O)C2CC(C(C)(C)O)CCC12C (stereo unspecified) | 2.16% [at 25.7 µM] (inactive) |
| CC1(C)CC[C@]2(C(=O)O[C@@H]3O[C@H](CO[C@@H]4O[C@H](CO[C@@H]5O[C@H](CO)[C@H](O)[C@H](O)[C@H]5O)[C@@H](O)[C@H](O)[C@H]4O)[C@@H](O)[C@H](O[C@@H]4O[C@H](CO)[C@@H](O)[C@H](O)[C@H]4O)[C@H]3O)[C@H](O)C[C@]3(C)C(=CCC4[C@@]5(C)CC[C@H](O[C@@H]6OC[C@@H](O)[C@H](O)[C@H]6O)[C@@](C)(C(=O)O)C5CC[C@]43C)[C@@H]2C1 (stereo partly specified) | -3.7% [at 11.6 µM] (inactive) |
| C=C1CC[C@@]2(OC1)O[C@H]1CC3[C@@H]4CC=C5C[C@@H](O)C[C@@H](O[C@@H]6OC[C@H](O)[C@H](O)[C@H]6O[C@@H]6O[C@@H](C)[C@H](O)[C@@H](O)[C@H]6O)[C@]5(C)C4CC[C@]3(C)[C@H]1[C@@H]2C (stereo partly specified) | -0.867% [at 25.7 µM] (inactive) |
| CC(=O)OC1CC(C(C)(C)O)OC2CCC3(C)OC4=C(C(=O)C=C5C(C)C(OC(C)=O)C6(C)C(C)OC546)C(O)C3C12C (stereo unspecified) | 1.38% [at 25.7 µM] (inactive) |
| C[C@@H]1CCC2C(C)(C)[C@H](O)[C@H](O)C[C@]2(C)[C@@]12Cc1c(O)cc3c(c1O2)CN(CCCC(=O)O)C3=O (stereo partly specified) | -0.794% [at 25.7 µM] (inactive) |
| CO[C@H]1c2cc(C(C)C)c(O)c(O)c2[C@@]23CCCC(C)(C)C2[C@@H]1OC3=O (stereo partly specified) | -1.06% (inactive) |
| C/C=C/C=C/C(=O)OC1CC/C=C/C(O)C(O)C(CCC)OC1=O (stereo unspecified) | -0.804% (inactive) |
| CCN1CCN(C(=O)N[C@@H](C(=O)N[C@@H]2C(=O)N3[C@@H]2SC(C)(C)[C@@H]3C(=O)O)c2ccccc2)C(=O)C1=O | 3.71% (inactive) |
| COC1CC(O[C@H]2CC[C@@]3(C)C(=CC[C@]4(O)C3[C@H](O)[C@@H](O)[C@]3(C)[C@@H]([C@H](C)O)CC[C@@]34O)C2)OC(C)C1OC1CC(OC)C(OC2CC(OC)C(OC3OC(C)C(OC4OC(CO)C(O)C(O)C4O)C(OC)C3O)C(C)O2)C(C)O1 (stereo partly specified) | 0% [at 11.6 µM] (inactive) |
| O=C(NCC(=O)N1CCCC1)Nc1ccc2ccccc2c1 | -1.45% (inactive) |
| CC1CCC2C(C)(C)[C@H](O)CC[C@]2(C)C12Cc1c(O)cc3c(c1O2)CN(C(CCC(=O)O)C(=O)O)C3=O (stereo partly specified) | 0.609% [at 25.7 µM] (inactive) |
| Cc1cc(C(=O)N2Cc3cnn(C)c3Nc3ccccc32)ccc1CNC(=O)N1CCN(Cc2cc(O)cc(O)c2)CC1 | 2.68% (inactive) |
| CC(C)C1CCC(CO)=CC1/C=C(\CO)C(=O)OCC1(O)CCC(C(C)C)C2C=C(C(=O)O)COC(=O)C21 (stereo unspecified) | -2.51% [at 25.7 µM] (inactive) |
| C=C(CCO)C(=O)OCC1OCC(OC(=O)C(=C)CCO[C@@H]2O[C@H](CO)[C@@H](O)[C@H](O)[C@H]2O)C(O)C1O (stereo partly specified) | -1.23% [at 25.7 µM] (inactive) |
| C=C[C@]1(C)C[C@@H](OC(=O)CSC2C[C@H]3CC[C@@H](C2)N3C)[C@]2(C)[C@H](C)CC[C@]3(CCC(=O)[C@H]32)[C@@H](C)[C@@H]1O (stereo partly specified) | 4.25% (inactive) |
| CC(C)Oc1ccc(-c2nc(-c3cccc4c3CCC4NCCC(=O)O)no2)cc1C#N (stereo unspecified) | -0.219% (inactive) |
| CC(C)(O)c1ccc2c(c1)C(=O)C[C@H]1[C@](C)(C(=O)O)CCC[C@]21C | 1.77% (inactive) |
| CC(O)C(O)/C=C/C=C/C(=O)O[C@@H]1C=C(C(=O)O)[C@](O)(CO)[C@@]2(C)CCCC(C)(C)[C@H]12 (stereo partly specified) | -2.1% [at 25.7 µM] (inactive) |
| CCOc1ncc(S(=O)(=O)N2CCN(CC)CC2)cc1-c1nc2c(CC)n(CCOC)nc2c(=O)[nH]1 | 0% (inactive) |
| COc1cc(C)c(C(=O)NC2C(C)OC(OC3CCC(C)C4C3C=C(C)C3/C(C)=C\CC/C(C)=C/C5(C)C=C(C(=O)O)C(C)CC56OC(=O)/C(=C(\O)C34C)C6=O)C(O)C2(C)O)c(O)c1 (stereo unspecified) | 4.93% [at 11.6 µM] (inactive) |
| CC(C)[C@@H](C(=O)O)N1Cc2c(cc(O)c3c2O[C@]2(C3)[C@H](C)CCC3C(C)(C)[C@H](O)[C@H](O)C[C@@]32C)C1=O (stereo partly specified) | 0.685% [at 25.7 µM] (inactive) |
| COc1cccc(CNc2ccc(S(=O)(=O)Nc3nc4ccccc4s3)cc2)c1O | -2.42% (inactive) |
| O=C(OC[C@H]1O[C@@H](Oc2ccccc2COC(=O)C2(O)C=CCCC2O)[C@H](O)[C@@H](O)[C@@H]1O)c1ccccc1 (stereo partly specified) | -6% [at 25.7 µM] (inactive) |
| C/C=C/C=C/C1=C2C(=O)C3(C)C4C(C(=O)CC(O)/C=C/C)=C(O1)C1(C)C2C2(C)OC1(O)C4(C)OC23O (stereo unspecified) | -5.65% [at 25.7 µM] (inactive) |
| CC(=O)[C@@H]1C[C@H](C(C)(C)O[C@@H]2O[C@H](CO)[C@@H](O)[C@H](O)[C@H]2O)CC[C@@]2(CO)OC(=O)C[C@@H]12 | 0% [at 25.7 µM] (inactive) |
| Cc1ccc(-c2c(-c3nn(C)c4ncnc(N5CC[C@H](N6CCCCC6)C5)c34)cnn2C)cc1 | 0% (inactive) |

From PubChem BioAssay (NCATS)
